In the supplement of paper PMC10849652 one finds log2 fold change data, which are given here for 3 targets.

Common to all, as to assay: log2 fold change, soluble protein after heating vs DMSO (PISA); higher = thermal stabilisation; K562 cells, 10 uM, 30 min; active = over 0.2 and 3.5 SD of the protein, either way, in both replicates (recomputed)
Compound in assay [1]: CS(=O)(=O)c1ccc(-c2cnc(N)c(C(=O)Nc3ccccc3)n2)cc1
The procedure, abridged: (§1)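 Soluble protein was quantified by TMTpro 16plex LC-MS/MS after channel sums were equalised. It was obtained as the supernatant after 21,000xg for 90 min from pooled aliquots of K562 cells (2×10^6 cells/mL, 10 μM compound, 30 min) heated for 3 min across 48°C-58°C and extracted in PBS with 0.5% NP-40 at 4°C. Thermal stability values are relative to control samples and come from duplicates. They are given as log2 fold changes.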

Compound in a further assay: C[C@@H](Oc1cc(-c2cnn(C3CCNCC3)c2)cnc1N)c1c(Cl)ccc(F)c1Cl [crizotinib]
The procedure, abridged:
as §1

Compound in assay [2]: C[C@@H]1COCCN1C2=NC(=NC(=C2)C3(CC3)S(=O)(=O)C)C4=C5C=CNC5=CC=C4
The procedure, abridged: as §1

Compound in assay [3]: C[C@H](C1=CC=C(C=C1)C(=O)NC2=C3C=CNC3=NC=C2)N
The procedure, abridged:
as §1

Compound in another assay: C[C@H](Nc1ncnc2nc[nH]c12)c1cc2cccc(Cl)c2c(=O)n1-c1ccccc1 [duvelisib]
The procedure, abridged:
as §1

Compound in another assay: Cc1cc(Nc2cc(CN3CCOCC3)c3nc(C)c(Cc4ccc(Cl)cc4F)n3n2)n[nH]1 [gandotinib]
The procedure, abridged: as §1

Compound in the next assay: Cc1cc(Nc2cc(N3CCN(C)CC3)nc(Sc3ccc(NC(=O)C4CC4)cc3)n2)n[nH]1 [tozasertib]
The procedure, abridged:
as §1

Compound in assay [4]: Cc1cc(SCc2sc(-c3ccc(C(F)(F)F)cc3)nc2C)ccc1OCC(=O)O
The procedure, abridged: as §1

Compound in another assay: Cc1ccc(-n2nc(C(C)(C)C)cc2NC(=O)Nc2ccc(OCCN3CCOCC3)c3ccccc23)cc1 [doramapimod]
The procedure, abridged:
as §1

Compound in a further assay: Cc1ccc(C(=O)N(CCCN)[C@@H](c2nc3cc(Cl)ccc3c(=O)n2Cc2ccccc2)C(C)C)cc1 [ispinesib]
The procedure, abridged: as §1

Targets with a hit are over-represented here; the source holds about 7,900 in all. About 0.6% of all pairs of compound and target were hits. Unmarked numbers belong to inactive results.

Sequence of UniProt P34913 (P34913 whole entry, looked up): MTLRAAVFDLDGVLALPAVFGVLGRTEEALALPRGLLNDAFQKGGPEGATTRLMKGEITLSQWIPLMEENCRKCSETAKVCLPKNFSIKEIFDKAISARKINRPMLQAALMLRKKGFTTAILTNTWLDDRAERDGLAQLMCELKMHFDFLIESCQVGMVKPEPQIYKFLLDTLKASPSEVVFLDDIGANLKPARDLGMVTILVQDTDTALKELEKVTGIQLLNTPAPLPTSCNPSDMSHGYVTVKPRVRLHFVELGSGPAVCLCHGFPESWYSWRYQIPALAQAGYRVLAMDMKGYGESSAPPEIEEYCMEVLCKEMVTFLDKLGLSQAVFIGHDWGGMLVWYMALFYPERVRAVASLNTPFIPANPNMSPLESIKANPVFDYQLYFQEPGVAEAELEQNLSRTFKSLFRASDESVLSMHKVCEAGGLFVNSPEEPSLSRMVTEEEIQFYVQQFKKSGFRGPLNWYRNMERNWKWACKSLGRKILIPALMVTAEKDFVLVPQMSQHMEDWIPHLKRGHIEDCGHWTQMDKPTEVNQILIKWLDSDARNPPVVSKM
Sequence of UniProt Q5T6F0 (Q5T6F0 whole entry, looked up): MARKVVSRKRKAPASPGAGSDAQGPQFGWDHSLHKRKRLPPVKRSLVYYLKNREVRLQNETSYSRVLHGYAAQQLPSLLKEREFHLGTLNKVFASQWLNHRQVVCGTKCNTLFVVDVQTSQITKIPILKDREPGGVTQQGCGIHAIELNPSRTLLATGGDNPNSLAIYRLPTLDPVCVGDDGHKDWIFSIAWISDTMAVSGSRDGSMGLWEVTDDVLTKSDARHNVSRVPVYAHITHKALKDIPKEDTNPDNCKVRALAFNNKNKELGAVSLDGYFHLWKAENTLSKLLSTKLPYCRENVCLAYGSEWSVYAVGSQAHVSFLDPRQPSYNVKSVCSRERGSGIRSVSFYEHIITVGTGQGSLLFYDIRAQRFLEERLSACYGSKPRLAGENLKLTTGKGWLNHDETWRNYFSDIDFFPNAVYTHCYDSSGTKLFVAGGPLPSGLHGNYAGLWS
Sequence of UniProt Q9UJU6 (Q9UJU6 whole entry, looked up): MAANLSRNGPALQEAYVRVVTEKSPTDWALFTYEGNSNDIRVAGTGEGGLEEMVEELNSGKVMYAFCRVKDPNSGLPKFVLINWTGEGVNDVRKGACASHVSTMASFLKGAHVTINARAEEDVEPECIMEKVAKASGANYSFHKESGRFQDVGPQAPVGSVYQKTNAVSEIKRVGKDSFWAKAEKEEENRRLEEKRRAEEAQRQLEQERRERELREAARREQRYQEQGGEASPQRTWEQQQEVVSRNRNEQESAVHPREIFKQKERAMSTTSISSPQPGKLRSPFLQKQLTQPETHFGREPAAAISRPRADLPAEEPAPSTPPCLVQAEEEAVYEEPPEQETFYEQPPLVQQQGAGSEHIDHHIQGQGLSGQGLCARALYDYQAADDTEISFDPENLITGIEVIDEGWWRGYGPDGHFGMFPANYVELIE

EPHX2 (UniProt P34913): the log2 fold change in assay [1] is 0.036; in the assay with crizotinib, 0.169; in assay [2] it was 0.194; in [3], -0.019; with duvelisib it was 0.029; in the assay with gandotinib it was -0.018. Besides, the log2 fold change is 0.144 in the assay with tozasertib, -0.032 in assay [4], -0.016 in the assay with doramapimod and -0.01 in the assay with ispinesib.

DBNL (UniProt Q9UJU6): the log2 fold change in assay [3] is -0.166.

Take DCAF12 (UniProt Q5T6F0): the values for the log2 fold change (in assay [1]; in the assay with gandotinib) were -0.101 and -0.735 (active), respectively.
